# From a collection of fitness landscapes (doi:10.1016/j.celrep.2020.107928)
# In all, about 81,000 sequences were measured (“one-hybrid fitness for binding NBS DNA”: median about -0.1, highest 2% from about 0.36 on). Shown is part of a subset that was picked to be rich in the highest values.
# B1: Caulobacter ParB omega fusion; a variant is named by its letters at X, in order, B8GW30 (parent)
# chain: MESVVVGEPGMSEGRRGLGRGLSALLGEVDAAPAQAPGEQLGGSREAPIEILQRNPDQPRRTFREEDLEDLSNSIREKGVLQPILVRPSPDTAGEYQIVAGERAWRAAQRAGLKTVPIMVRELDDLAVLEIGIIENVQRADLNVLEEALSYKVLMEKFERTQENIAQTIGKSXSHVANXMRLLXLPDEVQSYLVSGELTAXHARAIAAAADPVALAKQIIEGGLSVRETEALARKAPNLSAGKSKGGRPPRVKDTDTQALESDLSSVLGLDVSIDHRGSTGTLTITYATLEQLDDLCNRLTRGI
# Variants of: B1
# Test: one-hybrid fitness for binding NBS DNA (the Noc-binding site; scaled: cognate 1, non-cognate 0); higher = stronger binding
# Details: with NBS DNA site
# Method in brief: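 Bacterial one-hybrid selection in E. coli USO rpoZ- hisB- pyrF- with a HIS3 reporter carrying the site 19 bp from the promoter, screening Caulobacter ParB libraries with four specificity codons randomised (NNS). Cells grew 48 hours at 37°C on M9-minus-histidine plus 0.1 mM IPTG and 5 mM 3-AT. Plasmids before and after selection were Illumina-sequenced, three replicate libraries pooled, and variants under 10 reads dropped. Fitness is the log change in variant-to-wild-type read ratio, rescaled to cognate 1, non-cognate 0.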
row,Variant,one-hybrid fitness for binding NBS DNA
1,NVIT,≤ 0.2
2,NCKE,≤ 0.2
3,GYMR,≤ 0.2
4,VACG,≤ 0.2
5,GAQH,≤ 0.2
6,LKVD,≤ 0.2
7,RKFQ,≤ 0.2
8,RPFR,≤ 0.2
9,RKFK,≤ 0.2
10,RKAR,0.597
11,RFFR,≤ 0.2
12,RCFR,0.376
13,RKAN,≤ 0.2
14,RKAH,0.322
15,RKFR,0.443
16,PSEM,≤ 0.2
17,VQGT,≤ 0.2
18,EMAT,≤ 0.2
19,MADF,≤ 0.2
20,PISS,≤ 0.2
21,CTLV,≤ 0.2
22,YGYV,≤ 0.2
23,RTVT,0.393
24,RTVK,≤ 0.2

row,Variant,one-hybrid fitness for binding NBS DNA
1,RTKQ,0.356
2,RTKC,0.31
3,RTKT,0.724
4,RTVD,≤ 0.2
5,EDMY,≤ 0.2
6,WWLN,≤ 0.2
7,RCEN,≤ 0.2
8,DHID,≤ 0.2
9,PMHC,≤ 0.2
10,TEPL,≤ 0.2
11,PAKT,≤ 0.2
12,PFVA,≤ 0.2
13,GVMR,≤ 0.2
14,QQVT,0.393
15,QQVP,≤ 0.2
16,QQKT,0.811
17,KQKT,0.222
18,QQVN,≤ 0.2
19,QQKF,0.356
20,DFWV,≤ 0.2
21,PKQR,≤ 0.2
22,TNGR,≤ 0.2
23,DAAG,≤ 0.2
24,CWHR,≤ 0.2

row,Variant,one-hybrid fitness for binding NBS DNA
1,QSGN,≤ 0.2
2,QAGT,0.37
3,QAGN,≤ 0.2
4,QSGT,0.385
5,QTGY,0.312
6,QAGS,0.342
7,QTGT,0.64
8,QLGH,≤ 0.2
9,QSGD,≤ 0.2
10,QLGT,0.369
11,QLGS,0.322
12,QTGQ,0.27
13,DRLC,≤ 0.2
14,AHIW,≤ 0.2
15,CMMG,≤ 0.2
16,SQTP,≤ 0.2
17,CRSF,≤ 0.2
18,KPEL,≤ 0.2
19,QHGS,0.343
20,QIGT,0.331
21,QPGT,≤ 0.2
22,QHGP,≤ 0.2
23,QCGT,0.558
24,QHGT,0.385

row,Variant,one-hybrid fitness for binding NBS DNA
1,LTNG,≤ 0.2
2,SHCL,≤ 0.2
3,DTQK,≤ 0.2
4,GMQY,≤ 0.2
5,SYPN,≤ 0.2
6,QRIN,≤ 0.2
7,QRPP,≤ 0.2
8,QRPS,0.461
9,QRIS,0.546
10,QRPD,≤ 0.2
11,QRIH,0.335
12,TLDA,≤ 0.2
13,VTHW,≤ 0.2
14,PTMM,≤ 0.2
15,REHM,≤ 0.2
16,TEDC,≤ 0.2
17,MFLM,≤ 0.2
18,WPQL,≤ 0.2
19,QDTP,≤ 0.2
20,SAMV,≤ 0.2
21,RKKA,0.514
22,RKVA,≤ 0.2
23,RKWA,0.249
24,RTKA,0.479

row,Variant,one-hybrid fitness for binding NBS DNA
1,RIKA,0.327
2,RPKA,≤ 0.2
3,RCKA,0.423
4,RSKA,0.343
5,RRKA,0.712
6,RTPA,≤ 0.2
7,RFKA,≤ 0.2
8,RTVA,≤ 0.2
9,VDGR,≤ 0.2
10,KWPI,≤ 0.2
11,RNIK,≤ 0.2
12,VKTS,≤ 0.2
13,LYFR,≤ 0.2
14,CLSP,≤ 0.2
15,QWKS,≤ 0.2
16,SAIE,≤ 0.2
17,RRVA,0.571
18,RCVA,≤ 0.2
19,RSVA,≤ 0.2
20,SFPF,≤ 0.2
21,CLCS,≤ 0.2
22,HDRG,≤ 0.2
23,PCMM,≤ 0.2
24,QHNN,≤ 0.2

row,Variant,one-hybrid fitness for binding NBS DNA
1,QSNS,0.421
2,QADS,≤ 0.2
3,QHDS,≤ 0.2
4,QSDS,≤ 0.2
5,QANS,0.392
6,QHNS,0.419
7,QMDS,≤ 0.2
8,QMNS,0.458
9,QMNP,≤ 0.2
10,QANP,≤ 0.2
11,QSNH,0.273
12,KNIF,≤ 0.2
13,WQYS,≤ 0.2
14,YNRS,≤ 0.2
15,VAGY,≤ 0.2
16,ITFA,≤ 0.2
17,TSRF,≤ 0.2
18,KQID,≤ 0.2
19,QLDS,≤ 0.2
20,QLNS,0.385
21,QINS,0.329
22,QPNS,≤ 0.2
23,QCNS,0.534
24,QLNP,≤ 0.2

row,Variant,one-hybrid fitness for binding NBS DNA
1,CAVL,≤ 0.2
2,QPKQ,≤ 0.2
3,QSVQ,0.291
4,QRPQ,≤ 0.2
5,QPVQ,0.598
6,QRVQ,0.511
7,QSKQ,0.351
8,QRKQ,0.492
9,QWKF,≤ 0.2
10,LTYT,≤ 0.2
11,THMS,≤ 0.2
12,QFPN,≤ 0.2
13,GTPY,≤ 0.2
14,EAGR,≤ 0.2
15,MHRT,≤ 0.2
16,RVTM,≤ 0.2
17,RVTN,≤ 0.2
18,RVTH,≤ 0.2
19,RVTY,≤ 0.2
20,RVTP,≤ 0.2
21,RVTS,0.392
22,RVTD,≤ 0.2
23,RVTT,0.449
24,RVTR,0.429

row,Variant,one-hybrid fitness for binding NBS DNA
1,LTHY,≤ 0.2
2,RNVL,≤ 0.2
3,GFEG,≤ 0.2
4,DLLN,≤ 0.2
5,QAHR,0.541
6,QAGH,≤ 0.2
7,QAIR,0.308
8,MARN,≤ 0.2
9,QAGR,0.525
10,QAPR,0.275
11,MARR,0.414
12,QAHD,≤ 0.2
13,QAHQ,≤ 0.2
14,QAYR,0.464
15,MAYR,≤ 0.2
16,QAGD,≤ 0.2
17,PHID,≤ 0.2
18,SLRF,≤ 0.2
19,CMGR,≤ 0.2
20,NAWR,≤ 0.2
21,STPW,≤ 0.2
22,CRAL,≤ 0.2
23,FGKT,≤ 0.2
24,GADW,≤ 0.2

row,Variant,one-hybrid fitness for binding NBS DNA
1,KKET,≤ 0.2
2,MDLY,≤ 0.2
3,QARD,0.23
4,QARR,0.973
5,QARP,0.24
6,AKDS,≤ 0.2
7,LERS,≤ 0.2
8,RKVQ,≤ 0.2
9,RCKQ,0.254
10,RRRQ,0.401
11,RRDQ,0.241
12,RFVQ,≤ 0.2
13,RPVQ,0.397
14,RRKQ,0.436
15,RCVQ,0.215
16,RSKQ,≤ 0.2
17,RRYQ,0.207
18,RSVQ,≤ 0.2
19,RRVQ,0.428
20,GWHC,≤ 0.2
21,VAYS,≤ 0.2
22,MTCD,≤ 0.2
23,DSMI,≤ 0.2
24,KMGG,≤ 0.2

row,Variant,one-hybrid fitness for binding NBS DNA
1,CFTM,≤ 0.2
2,YTCL,≤ 0.2
3,NNIR,≤ 0.2
4,LTMG,≤ 0.2
5,YGMS,≤ 0.2
6,RDGN,≤ 0.2
7,AVNT,≤ 0.2
8,WVRG,≤ 0.2
9,LRPM,≤ 0.2
10,KTIT,≤ 0.2
11,DVIS,≤ 0.2
12,LRVF,≤ 0.2
13,QRKF,0.405
14,QTKF,0.43
15,QPKF,≤ 0.2
16,QSKF,0.29
17,QTLF,≤ 0.2
18,QRVF,≤ 0.2
19,QCKF,0.387
20,QTVF,≤ 0.2
21,QRPF,≤ 0.2
22,ASVE,≤ 0.2
23,QMSV,≤ 0.2
24,QFMT,≤ 0.2

row,Variant,one-hybrid fitness for binding NBS DNA
1,SSYL,≤ 0.2
2,ETES,≤ 0.2
3,RVIR,0.242
4,VVRC,≤ 0.2
5,HHPQ,≤ 0.2
6,VVGI,≤ 0.2
7,EYWD,≤ 0.2
8,RSRA,0.317
9,RMRA,0.409
10,RMDA,≤ 0.2
11,RTDA,≤ 0.2
12,RTYA,0.268
13,RCRA,0.422
14,RYDA,≤ 0.2
15,RTRA,0.446
16,RYYA,≤ 0.2
17,RPRA,≤ 0.2
18,RYRA,0.367
19,RMYA,≤ 0.2
20,GMVG,≤ 0.2
21,QAEN,≤ 0.2
22,LNQS,≤ 0.2
23,QLYL,≤ 0.2
24,PLQD,≤ 0.2

row,Variant,one-hybrid fitness for binding NBS DNA
1,RKRA,0.45
2,RKDA,≤ 0.2
3,RKYA,0.344
4,LPLA,≤ 0.2
5,AQDR,≤ 0.2
6,LIAK,≤ 0.2
7,RQVC,≤ 0.2
8,RQYC,≤ 0.2
9,RQKH,0.376
10,RQKP,≤ 0.2
11,RQKN,0.214
12,RQKD,≤ 0.2
13,RQVH,≤ 0.2
14,RQKS,0.581
15,RQKC,0.381
16,PEWV,≤ 0.2
17,NNCS,≤ 0.2
18,ASVF,≤ 0.2
19,CPDH,≤ 0.2
20,EDYG,≤ 0.2
21,PTEW,≤ 0.2
22,LKYT,≤ 0.2
23,VKLR,≤ 0.2
24,WHHR,≤ 0.2

row,Variant,one-hybrid fitness for binding NBS DNA
1,CGEV,≤ 0.2
2,PNVE,≤ 0.2
3,RKKV,0.277
4,WVQL,≤ 0.2
5,KRKT,0.66
6,KPVT,≤ 0.2
7,KCKT,0.212
8,KCVT,≤ 0.2
9,KPKT,≤ 0.2
10,KRVT,0.547
11,CLTC,≤ 0.2
12,AGTG,≤ 0.2
13,LNTG,≤ 0.2
14,GMVQ,≤ 0.2
15,PNQS,≤ 0.2
16,SNTG,≤ 0.2
17,AFGR,≤ 0.2
18,RKNW,≤ 0.2
